Laboratory results as given in the supplement of paper PMC11732987, “Enantioselective OTUD7B fragment discovery through chemoproteomics screening and high-throughput optimisation” (Communications Chemistry, 2025).

Tests used:
Test in all cases: log2 ratio of Biotin-Ahx-Ub-VS probe labelling (fragment/DMSO); higher = less target engagement (more negative = stronger competition), active = hit call of the paper (q ≤ 0.05, log2 ratio ≤ -1)
Settings in all cases: compound concentration: 200 uM; treatment time: 3 h
[1] = target: T1, OTUD6B (UniProt Q8N6M0)
T1 sequence (whole entry): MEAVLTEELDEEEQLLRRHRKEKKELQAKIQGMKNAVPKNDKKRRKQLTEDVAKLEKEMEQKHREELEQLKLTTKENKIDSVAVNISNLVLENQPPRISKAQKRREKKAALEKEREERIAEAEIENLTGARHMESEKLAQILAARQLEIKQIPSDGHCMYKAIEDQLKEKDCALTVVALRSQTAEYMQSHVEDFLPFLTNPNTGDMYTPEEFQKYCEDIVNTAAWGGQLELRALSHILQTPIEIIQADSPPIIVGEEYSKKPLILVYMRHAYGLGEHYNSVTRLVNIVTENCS
Summary of the method: (§1)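 HEK293T lysate (495 µg per sample, in Tris/CHAPS/IGEPAL buffer with protease inhibitors) was exposed in triplicate for 3 h to fragment at 200 µM or to vehicle, then to Biotin-Ahx-Ub-VS at 0.5 µM final for 1 h. Labelled DUBs were enriched on NeutrAvidin, digested with LysC and trypsin, and analysed by diaPASEF LC-MS/MS. Spectronaut label-free quantities were normalised to the global median, and values are average log2 ratios of fragment over vehicle from an unpaired t-test. Only proteins with ≥2 unique peptides were used.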

[2] = target: T2, OTUD7B (UniProt Q6GQQ9)
T2 sequence (whole entry): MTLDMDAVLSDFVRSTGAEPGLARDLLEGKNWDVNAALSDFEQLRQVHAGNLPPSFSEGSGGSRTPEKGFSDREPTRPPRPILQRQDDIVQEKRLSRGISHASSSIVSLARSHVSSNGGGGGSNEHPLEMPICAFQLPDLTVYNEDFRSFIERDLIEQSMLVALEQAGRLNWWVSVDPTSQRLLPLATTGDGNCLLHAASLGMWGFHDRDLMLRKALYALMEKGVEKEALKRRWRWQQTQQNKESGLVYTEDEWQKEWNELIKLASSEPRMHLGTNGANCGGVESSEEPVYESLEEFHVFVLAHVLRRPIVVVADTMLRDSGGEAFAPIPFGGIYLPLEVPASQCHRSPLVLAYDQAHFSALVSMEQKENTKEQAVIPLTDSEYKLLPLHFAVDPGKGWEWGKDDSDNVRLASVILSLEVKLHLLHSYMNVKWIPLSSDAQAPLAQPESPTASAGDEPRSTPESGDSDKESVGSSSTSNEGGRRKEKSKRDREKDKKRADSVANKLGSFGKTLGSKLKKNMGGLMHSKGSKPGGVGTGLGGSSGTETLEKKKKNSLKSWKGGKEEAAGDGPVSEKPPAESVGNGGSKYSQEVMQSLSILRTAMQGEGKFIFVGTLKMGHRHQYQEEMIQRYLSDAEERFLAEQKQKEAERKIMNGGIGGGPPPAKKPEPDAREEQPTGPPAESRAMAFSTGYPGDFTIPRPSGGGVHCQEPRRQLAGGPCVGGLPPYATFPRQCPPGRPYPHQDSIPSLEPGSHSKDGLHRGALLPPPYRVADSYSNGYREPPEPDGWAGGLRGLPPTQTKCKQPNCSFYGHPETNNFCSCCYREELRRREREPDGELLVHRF
Summary of the method: as §1

[3] = target: PRPF8 (UniProt Q6P2Q9)
Summary of the method: as §1

[4] = target: T3, PSMD7 (UniProt P51665)
T3 sequence (whole entry): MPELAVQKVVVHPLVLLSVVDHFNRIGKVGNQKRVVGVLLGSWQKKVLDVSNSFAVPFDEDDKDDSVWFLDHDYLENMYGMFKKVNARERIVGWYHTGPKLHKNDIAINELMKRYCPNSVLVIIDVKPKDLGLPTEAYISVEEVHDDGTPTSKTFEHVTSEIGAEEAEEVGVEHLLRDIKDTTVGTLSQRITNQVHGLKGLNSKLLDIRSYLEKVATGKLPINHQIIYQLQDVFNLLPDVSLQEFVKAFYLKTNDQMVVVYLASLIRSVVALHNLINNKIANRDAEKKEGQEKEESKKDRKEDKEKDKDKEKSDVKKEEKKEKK
Summary of the method: as §1

[5] = target: UCHL1 (UniProt P09936)
Summary of the method: as §1

[6] = target: T4, UCHL3 (UniProt P15374)
T4 sequence (whole entry): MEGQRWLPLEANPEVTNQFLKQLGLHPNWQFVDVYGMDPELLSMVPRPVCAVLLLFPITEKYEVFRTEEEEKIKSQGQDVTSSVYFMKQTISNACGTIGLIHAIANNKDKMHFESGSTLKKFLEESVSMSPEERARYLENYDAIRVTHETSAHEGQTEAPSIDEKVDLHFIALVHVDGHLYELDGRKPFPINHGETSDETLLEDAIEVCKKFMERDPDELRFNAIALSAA
Summary of the method: as §1

[7] = target: T5, UCHL5 (UniProt Q9Y5K5)
T5 sequence (whole entry): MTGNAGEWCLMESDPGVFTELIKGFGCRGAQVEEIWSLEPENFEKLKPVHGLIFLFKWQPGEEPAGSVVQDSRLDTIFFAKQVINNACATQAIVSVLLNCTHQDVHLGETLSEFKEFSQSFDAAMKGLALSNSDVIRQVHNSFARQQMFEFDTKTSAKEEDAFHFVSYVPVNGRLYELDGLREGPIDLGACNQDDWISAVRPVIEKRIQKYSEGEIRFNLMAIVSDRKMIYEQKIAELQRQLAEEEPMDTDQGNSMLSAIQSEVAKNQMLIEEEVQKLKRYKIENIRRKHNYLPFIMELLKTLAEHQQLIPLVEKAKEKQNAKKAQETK
Summary of the method: as §1

[8] = target: USP10 (UniProt Q14694)
Summary of the method: as §1

[9] = target: T6, USP15 (UniProt Q9Y4E8)
T6 sequence (whole entry): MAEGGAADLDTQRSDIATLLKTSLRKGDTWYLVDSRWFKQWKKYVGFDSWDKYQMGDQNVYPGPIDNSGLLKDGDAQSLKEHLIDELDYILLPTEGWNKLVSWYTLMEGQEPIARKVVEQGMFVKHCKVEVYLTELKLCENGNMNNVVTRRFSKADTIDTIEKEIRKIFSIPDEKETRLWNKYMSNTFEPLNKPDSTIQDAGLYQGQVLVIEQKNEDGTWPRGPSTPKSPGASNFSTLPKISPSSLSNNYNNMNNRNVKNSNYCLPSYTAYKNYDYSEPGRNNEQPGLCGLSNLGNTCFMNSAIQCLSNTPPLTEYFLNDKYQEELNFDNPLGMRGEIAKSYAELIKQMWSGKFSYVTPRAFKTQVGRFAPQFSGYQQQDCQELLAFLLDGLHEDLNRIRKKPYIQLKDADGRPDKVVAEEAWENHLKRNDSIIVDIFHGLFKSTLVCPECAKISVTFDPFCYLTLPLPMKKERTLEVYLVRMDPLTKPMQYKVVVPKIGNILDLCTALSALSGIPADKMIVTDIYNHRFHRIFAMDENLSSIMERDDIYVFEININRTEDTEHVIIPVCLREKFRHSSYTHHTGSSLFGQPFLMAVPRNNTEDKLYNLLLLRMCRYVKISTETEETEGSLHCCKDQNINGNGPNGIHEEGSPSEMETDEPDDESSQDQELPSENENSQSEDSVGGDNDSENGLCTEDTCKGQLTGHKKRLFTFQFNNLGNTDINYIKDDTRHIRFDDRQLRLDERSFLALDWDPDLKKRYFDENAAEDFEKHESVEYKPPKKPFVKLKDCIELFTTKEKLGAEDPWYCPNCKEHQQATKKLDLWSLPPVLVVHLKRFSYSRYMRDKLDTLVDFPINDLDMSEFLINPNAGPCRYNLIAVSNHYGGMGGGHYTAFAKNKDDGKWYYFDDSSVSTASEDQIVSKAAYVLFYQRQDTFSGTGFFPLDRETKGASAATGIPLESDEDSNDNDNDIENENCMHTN
Summary of the method: as §1

[10] = target: USP16 (UniProt Q9Y5T5)
Summary of the method: as §1

Measured: log2 ratio of Biotin-Ahx-Ub-VS probe labelling

Sequence of USP10 (Q14694 whole entry): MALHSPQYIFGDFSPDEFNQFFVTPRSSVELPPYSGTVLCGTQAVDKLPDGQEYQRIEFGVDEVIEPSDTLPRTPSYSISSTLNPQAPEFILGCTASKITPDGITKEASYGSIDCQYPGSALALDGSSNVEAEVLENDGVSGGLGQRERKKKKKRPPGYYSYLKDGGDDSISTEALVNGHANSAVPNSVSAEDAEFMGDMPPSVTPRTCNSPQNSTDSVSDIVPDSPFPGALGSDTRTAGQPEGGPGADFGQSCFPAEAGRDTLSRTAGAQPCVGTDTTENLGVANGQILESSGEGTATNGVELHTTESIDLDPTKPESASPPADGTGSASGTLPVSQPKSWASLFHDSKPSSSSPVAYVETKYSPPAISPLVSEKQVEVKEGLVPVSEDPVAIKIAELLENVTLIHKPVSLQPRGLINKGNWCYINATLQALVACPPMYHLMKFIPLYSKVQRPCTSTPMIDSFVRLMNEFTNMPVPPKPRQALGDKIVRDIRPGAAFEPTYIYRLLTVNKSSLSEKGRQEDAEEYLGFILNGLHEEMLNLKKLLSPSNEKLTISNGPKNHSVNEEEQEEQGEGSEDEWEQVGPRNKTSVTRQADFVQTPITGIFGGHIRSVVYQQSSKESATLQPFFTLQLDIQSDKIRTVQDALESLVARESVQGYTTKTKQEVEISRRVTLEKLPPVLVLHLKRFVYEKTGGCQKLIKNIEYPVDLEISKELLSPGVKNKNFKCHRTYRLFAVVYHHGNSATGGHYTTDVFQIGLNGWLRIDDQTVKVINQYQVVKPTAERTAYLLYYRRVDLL
Sequence of UCHL1 (P09936 whole entry, looked up): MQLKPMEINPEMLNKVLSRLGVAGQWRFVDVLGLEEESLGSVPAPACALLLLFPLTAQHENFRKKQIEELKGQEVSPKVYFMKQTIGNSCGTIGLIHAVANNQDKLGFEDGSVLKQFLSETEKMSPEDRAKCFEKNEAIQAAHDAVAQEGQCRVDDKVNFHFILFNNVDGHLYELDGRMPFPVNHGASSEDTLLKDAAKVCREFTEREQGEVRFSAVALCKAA
Sequence of USP16 (Q9Y5T5 whole entry, looked up): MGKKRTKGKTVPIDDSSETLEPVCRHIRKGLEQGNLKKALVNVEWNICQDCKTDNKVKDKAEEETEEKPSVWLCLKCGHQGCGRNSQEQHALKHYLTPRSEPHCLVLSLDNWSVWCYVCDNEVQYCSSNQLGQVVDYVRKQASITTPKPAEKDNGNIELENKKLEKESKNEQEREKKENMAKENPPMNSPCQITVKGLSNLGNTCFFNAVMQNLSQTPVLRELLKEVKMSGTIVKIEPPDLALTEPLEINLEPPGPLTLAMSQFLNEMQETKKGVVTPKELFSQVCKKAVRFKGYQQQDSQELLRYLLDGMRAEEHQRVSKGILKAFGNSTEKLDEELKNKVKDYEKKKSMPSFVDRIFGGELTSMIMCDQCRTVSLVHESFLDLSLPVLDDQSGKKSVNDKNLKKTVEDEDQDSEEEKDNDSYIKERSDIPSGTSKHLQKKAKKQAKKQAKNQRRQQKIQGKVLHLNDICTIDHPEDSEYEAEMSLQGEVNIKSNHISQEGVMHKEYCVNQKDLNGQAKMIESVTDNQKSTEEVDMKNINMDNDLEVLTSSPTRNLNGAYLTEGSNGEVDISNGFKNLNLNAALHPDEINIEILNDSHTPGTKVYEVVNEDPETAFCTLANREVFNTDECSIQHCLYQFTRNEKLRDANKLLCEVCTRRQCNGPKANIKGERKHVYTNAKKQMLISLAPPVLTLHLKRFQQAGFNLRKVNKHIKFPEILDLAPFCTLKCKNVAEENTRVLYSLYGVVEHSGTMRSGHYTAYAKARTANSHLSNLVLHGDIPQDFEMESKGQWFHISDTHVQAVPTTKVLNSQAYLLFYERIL

Cc1ccc(CN(C)C(=O)CCl)o1
active: [5] -1.38
inactive: [1] 0.0695 | [2] -0.158 | [3] -0.0488 | [4] 0.0152 | [6] 0.611 | [7] -0.238 | [8] -0.157 | [9] -0.201 | [10] -0.0354
